Reference: the supplement of paper PMC11732987, “Enantioselective OTUD7B fragment discovery through chemoproteomics screening and high-throughput optimisation” (Communications Chemistry, 2025)

Key:
Experiment in all cases: log2 ratio of Biotin-Ahx-Ub-VS probe labelling (fragment/DMSO); higher = less target engagement (more negative = stronger competition), active = hit call of the paper (q ≤ 0.05, log2 ratio ≤ -1)
Settings in all cases: compound concentration: 200 uM; treatment time: 3 h
USP16 = USP16 (UniProt Q9Y5T5)
USP16, sequence (Q9Y5T5 whole entry, looked up, the tested form may be a part): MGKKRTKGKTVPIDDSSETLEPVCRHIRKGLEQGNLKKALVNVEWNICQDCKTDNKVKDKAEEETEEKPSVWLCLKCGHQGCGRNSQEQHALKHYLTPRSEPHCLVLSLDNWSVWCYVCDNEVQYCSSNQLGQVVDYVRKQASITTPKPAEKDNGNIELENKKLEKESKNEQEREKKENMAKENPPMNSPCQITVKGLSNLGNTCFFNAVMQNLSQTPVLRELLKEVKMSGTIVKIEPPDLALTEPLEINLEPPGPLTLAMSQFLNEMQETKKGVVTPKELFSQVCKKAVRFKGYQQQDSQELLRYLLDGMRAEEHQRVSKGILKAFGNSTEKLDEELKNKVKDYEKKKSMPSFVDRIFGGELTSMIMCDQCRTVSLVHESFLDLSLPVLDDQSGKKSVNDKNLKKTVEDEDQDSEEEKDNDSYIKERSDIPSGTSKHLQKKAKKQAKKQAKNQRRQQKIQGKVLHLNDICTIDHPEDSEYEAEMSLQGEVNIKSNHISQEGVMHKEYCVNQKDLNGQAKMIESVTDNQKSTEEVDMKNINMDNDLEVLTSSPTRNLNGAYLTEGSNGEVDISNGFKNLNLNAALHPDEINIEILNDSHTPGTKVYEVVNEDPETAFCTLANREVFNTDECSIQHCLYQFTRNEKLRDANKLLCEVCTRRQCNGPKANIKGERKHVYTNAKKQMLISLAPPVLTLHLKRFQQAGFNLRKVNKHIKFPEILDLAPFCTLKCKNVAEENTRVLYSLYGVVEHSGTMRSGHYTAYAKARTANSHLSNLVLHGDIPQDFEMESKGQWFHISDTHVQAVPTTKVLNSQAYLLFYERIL
How it was run: (§1)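 Labelled DUBs from HEK293T lysate were NeutrAvidin-enriched, digested with LysC and trypsin, and run by diaPASEF LC-MS/MS. Before that, each 495 µg sample in Tris/CHAPS/IGEPAL buffer with protease inhibitors was treated in triplicate with fragment at 200 µM or vehicle for 3 h, then with Biotin-Ahx-Ub-VS at 0.5 µM final for 1 h. Values are average log2 ratios of fragment over vehicle by unpaired t-test, based on global-median-normalised Spectronaut label-free quantities from proteins with ≥2 unique peptides.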

USP19 = target: T1, USP19 (UniProt O94966)
T1 sequence (whole entry): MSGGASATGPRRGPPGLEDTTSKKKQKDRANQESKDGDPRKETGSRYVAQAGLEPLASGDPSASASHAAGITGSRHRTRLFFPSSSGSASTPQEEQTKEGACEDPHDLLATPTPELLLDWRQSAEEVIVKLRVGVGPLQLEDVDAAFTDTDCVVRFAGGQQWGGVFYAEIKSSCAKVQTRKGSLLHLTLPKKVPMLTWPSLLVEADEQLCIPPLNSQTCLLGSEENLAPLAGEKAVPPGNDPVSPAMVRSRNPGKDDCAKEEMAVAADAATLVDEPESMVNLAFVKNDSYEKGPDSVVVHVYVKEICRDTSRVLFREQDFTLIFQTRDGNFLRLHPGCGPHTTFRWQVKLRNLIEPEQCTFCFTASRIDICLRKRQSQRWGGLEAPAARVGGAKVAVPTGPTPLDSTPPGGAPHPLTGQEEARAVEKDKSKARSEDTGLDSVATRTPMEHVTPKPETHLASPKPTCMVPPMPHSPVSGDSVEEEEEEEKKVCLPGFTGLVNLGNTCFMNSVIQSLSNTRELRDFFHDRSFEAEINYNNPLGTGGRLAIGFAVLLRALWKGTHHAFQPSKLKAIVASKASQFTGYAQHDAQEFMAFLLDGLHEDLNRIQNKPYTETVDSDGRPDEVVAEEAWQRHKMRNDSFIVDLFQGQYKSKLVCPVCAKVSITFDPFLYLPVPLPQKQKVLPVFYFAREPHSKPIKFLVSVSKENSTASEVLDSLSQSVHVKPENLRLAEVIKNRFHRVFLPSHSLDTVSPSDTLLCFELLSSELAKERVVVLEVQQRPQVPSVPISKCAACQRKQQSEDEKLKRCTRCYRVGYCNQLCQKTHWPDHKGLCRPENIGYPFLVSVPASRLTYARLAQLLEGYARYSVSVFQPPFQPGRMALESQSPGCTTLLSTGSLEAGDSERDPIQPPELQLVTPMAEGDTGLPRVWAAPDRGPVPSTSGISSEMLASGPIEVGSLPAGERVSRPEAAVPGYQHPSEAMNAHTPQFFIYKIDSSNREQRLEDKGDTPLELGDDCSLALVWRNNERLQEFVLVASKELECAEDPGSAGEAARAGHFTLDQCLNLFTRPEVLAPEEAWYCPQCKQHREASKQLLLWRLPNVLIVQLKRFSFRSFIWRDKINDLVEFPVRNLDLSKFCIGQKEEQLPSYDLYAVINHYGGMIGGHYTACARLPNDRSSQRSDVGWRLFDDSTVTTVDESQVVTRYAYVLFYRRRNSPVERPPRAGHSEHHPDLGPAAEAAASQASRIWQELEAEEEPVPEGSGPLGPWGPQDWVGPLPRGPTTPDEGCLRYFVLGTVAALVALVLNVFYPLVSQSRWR
How it was run: as §1

USP24 = USP24 (UniProt Q9UPU5)
USP24, sequence (Q9UPU5 whole entry): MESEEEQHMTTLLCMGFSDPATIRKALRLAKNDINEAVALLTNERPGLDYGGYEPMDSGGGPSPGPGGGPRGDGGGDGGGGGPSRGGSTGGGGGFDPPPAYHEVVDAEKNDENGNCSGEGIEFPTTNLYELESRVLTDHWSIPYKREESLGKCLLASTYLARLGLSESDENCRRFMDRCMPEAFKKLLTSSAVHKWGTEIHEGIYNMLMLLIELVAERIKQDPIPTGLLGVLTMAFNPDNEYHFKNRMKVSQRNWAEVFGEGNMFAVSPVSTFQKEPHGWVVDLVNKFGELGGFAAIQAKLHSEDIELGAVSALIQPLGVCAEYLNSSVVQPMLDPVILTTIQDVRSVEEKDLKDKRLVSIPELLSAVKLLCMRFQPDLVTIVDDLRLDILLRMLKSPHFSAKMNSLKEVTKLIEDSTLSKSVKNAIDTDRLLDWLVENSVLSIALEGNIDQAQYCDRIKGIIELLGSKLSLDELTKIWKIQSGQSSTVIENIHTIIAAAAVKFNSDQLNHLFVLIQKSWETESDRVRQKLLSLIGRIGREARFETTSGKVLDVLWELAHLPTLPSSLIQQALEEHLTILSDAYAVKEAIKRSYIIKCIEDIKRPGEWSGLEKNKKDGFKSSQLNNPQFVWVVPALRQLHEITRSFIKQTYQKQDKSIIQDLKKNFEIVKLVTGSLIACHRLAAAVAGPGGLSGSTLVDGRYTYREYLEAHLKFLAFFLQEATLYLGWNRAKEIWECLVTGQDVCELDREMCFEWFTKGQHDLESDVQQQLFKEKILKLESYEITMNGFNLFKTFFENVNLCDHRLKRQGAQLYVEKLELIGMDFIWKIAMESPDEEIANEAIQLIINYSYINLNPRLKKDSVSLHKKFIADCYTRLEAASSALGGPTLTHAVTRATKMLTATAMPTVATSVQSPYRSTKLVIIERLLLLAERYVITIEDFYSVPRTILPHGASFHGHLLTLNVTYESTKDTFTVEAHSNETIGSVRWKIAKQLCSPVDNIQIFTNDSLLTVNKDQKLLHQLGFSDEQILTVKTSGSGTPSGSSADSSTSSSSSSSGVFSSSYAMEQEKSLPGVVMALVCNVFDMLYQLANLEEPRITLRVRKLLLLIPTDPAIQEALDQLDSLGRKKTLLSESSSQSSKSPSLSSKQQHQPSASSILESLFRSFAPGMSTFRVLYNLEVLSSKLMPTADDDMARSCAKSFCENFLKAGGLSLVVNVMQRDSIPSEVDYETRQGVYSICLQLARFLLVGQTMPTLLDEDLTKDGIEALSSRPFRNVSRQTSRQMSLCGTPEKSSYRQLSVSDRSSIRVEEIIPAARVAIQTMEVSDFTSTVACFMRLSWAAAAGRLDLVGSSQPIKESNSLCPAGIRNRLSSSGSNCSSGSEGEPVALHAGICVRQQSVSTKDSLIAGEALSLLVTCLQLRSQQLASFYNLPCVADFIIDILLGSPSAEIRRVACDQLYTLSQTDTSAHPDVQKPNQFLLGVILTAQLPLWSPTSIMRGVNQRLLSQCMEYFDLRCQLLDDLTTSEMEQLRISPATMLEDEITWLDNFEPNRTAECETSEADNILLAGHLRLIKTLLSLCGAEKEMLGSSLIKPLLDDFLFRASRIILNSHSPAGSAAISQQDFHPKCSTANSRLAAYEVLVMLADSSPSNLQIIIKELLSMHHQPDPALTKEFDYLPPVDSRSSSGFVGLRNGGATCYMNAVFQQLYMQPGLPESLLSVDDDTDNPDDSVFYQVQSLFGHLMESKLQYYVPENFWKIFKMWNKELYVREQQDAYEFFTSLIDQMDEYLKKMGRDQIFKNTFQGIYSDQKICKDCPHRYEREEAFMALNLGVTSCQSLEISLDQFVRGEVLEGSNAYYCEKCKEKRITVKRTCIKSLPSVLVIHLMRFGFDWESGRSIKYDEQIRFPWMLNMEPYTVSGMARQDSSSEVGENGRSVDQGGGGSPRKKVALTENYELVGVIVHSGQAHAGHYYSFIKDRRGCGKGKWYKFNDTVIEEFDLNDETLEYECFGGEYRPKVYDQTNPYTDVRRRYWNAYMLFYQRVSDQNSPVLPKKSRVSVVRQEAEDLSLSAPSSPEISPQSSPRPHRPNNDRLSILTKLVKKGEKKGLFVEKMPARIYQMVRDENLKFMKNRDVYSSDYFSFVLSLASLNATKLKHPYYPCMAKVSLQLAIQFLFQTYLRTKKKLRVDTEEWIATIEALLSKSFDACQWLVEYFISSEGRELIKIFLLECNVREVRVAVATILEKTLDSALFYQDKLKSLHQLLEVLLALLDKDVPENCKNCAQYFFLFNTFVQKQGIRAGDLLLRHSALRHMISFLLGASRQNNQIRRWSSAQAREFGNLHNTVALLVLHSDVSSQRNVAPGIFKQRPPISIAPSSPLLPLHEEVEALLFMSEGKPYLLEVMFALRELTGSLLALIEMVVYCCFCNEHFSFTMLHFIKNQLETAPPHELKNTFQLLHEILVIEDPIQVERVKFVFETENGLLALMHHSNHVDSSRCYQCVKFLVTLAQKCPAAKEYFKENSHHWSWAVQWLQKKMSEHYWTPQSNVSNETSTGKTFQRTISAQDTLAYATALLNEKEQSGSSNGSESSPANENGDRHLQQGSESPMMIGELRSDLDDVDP
How it was run: as §1

USP25 = target: T2, USP25 (UniProt Q9UHP3)
T2 sequence (whole entry): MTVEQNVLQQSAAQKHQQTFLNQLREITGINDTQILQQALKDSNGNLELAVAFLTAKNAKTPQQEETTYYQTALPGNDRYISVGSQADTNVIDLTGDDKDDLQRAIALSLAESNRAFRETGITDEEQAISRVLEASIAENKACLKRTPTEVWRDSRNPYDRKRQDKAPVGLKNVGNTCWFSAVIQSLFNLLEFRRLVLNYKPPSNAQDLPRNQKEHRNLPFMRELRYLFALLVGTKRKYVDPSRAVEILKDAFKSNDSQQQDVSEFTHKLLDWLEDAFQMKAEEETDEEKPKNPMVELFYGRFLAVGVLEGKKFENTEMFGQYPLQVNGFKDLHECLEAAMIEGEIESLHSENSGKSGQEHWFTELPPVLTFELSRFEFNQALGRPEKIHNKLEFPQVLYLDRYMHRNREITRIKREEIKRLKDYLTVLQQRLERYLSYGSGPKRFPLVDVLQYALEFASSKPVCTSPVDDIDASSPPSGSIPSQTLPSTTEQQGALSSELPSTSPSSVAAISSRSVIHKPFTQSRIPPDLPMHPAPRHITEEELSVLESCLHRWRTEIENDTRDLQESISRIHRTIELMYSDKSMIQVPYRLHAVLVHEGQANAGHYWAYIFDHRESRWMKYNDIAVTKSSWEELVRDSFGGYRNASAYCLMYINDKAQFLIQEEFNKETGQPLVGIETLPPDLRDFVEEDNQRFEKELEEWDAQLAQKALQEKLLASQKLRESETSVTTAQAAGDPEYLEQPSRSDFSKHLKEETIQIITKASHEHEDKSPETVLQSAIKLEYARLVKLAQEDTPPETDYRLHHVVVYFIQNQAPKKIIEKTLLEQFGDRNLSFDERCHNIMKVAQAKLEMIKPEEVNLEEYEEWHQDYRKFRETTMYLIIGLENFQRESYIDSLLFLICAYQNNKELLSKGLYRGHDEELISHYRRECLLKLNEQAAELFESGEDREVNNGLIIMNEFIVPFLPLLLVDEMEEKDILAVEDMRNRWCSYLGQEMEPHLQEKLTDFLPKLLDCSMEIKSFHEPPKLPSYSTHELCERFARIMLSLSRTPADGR
How it was run: as §1

USP28 = target: T3, USP28 (UniProt Q96RU2)
T3 sequence (whole entry): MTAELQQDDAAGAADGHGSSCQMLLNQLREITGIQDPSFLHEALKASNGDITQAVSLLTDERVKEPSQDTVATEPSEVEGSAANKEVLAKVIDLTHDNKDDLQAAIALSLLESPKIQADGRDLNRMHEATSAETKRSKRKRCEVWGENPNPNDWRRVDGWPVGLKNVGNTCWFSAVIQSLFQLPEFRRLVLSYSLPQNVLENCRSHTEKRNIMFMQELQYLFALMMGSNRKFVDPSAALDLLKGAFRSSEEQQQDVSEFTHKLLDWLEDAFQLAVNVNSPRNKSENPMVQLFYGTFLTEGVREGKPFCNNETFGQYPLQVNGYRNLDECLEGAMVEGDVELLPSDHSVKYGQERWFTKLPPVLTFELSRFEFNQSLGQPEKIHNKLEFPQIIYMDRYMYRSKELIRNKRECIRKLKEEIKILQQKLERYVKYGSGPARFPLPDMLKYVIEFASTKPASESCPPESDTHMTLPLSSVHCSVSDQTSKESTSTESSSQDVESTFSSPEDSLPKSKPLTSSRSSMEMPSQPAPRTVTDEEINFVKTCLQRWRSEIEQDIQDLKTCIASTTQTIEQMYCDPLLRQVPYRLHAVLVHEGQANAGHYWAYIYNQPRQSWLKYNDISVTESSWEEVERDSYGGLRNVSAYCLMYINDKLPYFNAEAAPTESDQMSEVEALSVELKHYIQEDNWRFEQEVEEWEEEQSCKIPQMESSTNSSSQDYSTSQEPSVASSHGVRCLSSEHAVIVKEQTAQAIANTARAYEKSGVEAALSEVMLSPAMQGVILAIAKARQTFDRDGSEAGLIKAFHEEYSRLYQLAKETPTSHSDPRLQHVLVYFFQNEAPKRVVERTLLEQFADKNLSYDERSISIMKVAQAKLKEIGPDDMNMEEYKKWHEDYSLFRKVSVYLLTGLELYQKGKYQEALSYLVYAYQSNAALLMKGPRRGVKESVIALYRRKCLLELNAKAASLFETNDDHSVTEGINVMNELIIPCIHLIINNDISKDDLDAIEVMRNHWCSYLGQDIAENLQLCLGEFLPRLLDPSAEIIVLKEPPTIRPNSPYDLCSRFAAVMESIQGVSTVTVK
How it was run: as §1

Measured: log2 ratio of Biotin-Ahx-Ub-VS probe labelling

CCc1c[nH]c(CNC(=O)CCl)n1.Cl
inactive: USP16 -0.0099 | USP19 -0.279 | USP24 -0.668 | USP25 -0.182 | USP28 -0.44
